This is an account of results in PubChem BioAssay AID588591 (National Center for Advancing Translational Sciences (NCATS), 2011).

“And” between values parts separate entries of the source, which are not always exact repeats. Equal values may be shown once. Out of some 390,000 compounds screened, about 4,700 (1.2%) were called active. Not shown: some 4% with an inconclusive outcome. Calls follow the shape of the dose curve; as a rule, active = well fitted inhibition curve with a large enough effect; inconclusive = small, poorly fitted or top-dose-only effect, or another doubt; inactive = no such curve, though single readings can be large or run the other way. For the sample, actives were picked, then their nearest neighbours and some compounds at random. The source holds several records for some structures; these can differ, active in one and inactive in another.
% is scaled to controls: 0 for no effect and ±100 for the full control effect; potency is read from the fitted curve at half-maximal effect.

This assay deals with DNA polymerase eta (Homo sapiens) (UniProt Q9Y253). The assay is described as follows: qHTS for Inhibitors of Polymerase Eta. The conditions noted are these: recombinant Pol eta, fluorescent DNA replication assay; series mostly up to 114 µM; activity change, negative = inhibition: at the top concentration. The method, boiled down: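 Fluorescent replication assay: 50 nM final substrate added after a 15 min room-temperature compound preincubation with 10 nM enzyme. Signal taken at 0 min and again at 10 min.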
Chain of DNA polymerase eta (Homo sapiens) (Q9Y253 whole entry, looked up): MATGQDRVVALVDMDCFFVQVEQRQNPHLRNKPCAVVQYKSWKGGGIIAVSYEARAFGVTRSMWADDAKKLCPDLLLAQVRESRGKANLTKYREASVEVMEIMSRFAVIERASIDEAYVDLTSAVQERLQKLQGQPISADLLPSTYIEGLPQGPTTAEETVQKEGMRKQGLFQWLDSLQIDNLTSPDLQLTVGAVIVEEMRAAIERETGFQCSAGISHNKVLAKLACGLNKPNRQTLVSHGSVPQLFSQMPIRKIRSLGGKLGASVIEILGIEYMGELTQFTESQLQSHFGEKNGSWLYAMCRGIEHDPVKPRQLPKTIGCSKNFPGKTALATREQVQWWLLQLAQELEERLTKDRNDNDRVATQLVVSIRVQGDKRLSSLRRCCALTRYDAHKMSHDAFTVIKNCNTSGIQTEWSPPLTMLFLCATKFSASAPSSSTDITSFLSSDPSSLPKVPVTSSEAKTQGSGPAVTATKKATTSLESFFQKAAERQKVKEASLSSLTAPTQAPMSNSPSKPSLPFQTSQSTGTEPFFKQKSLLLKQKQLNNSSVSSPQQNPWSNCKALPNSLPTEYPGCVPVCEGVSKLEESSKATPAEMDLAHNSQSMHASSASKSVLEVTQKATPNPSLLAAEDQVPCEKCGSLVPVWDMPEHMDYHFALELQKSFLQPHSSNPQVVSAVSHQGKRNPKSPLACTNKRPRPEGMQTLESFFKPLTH
In general terms: In qHTS, concentration-response curves come from the screen itself.
`O=C(COC(=O)CSc1ccccc1)Nc1ccc(F)cc1F`: the “activity change, negative = inhibition” value was -9.37% (inactive).

With `O=C1C(Cl)=C(Oc2ccccc2)C(=O)c2ccccc21`, the Potency was 7.94 µM (active).

As to `CC1CCN(C(=O)COC(=O)CCC(=O)c2cccs2)CC1`, the “activity change, negative = inhibition” value is -13.2% (inactive).

Consider `COc1cccc(C(c2c(O)cc(C)n(Cc3ccco3)c2=O)N2CCN(c3ccccc3)CC2)c1` (stereo unspecified), for which the “activity change, negative = inhibition” value is -18.2% (inactive).

Consider `Fc1ccc(CSc2nc(NCc3ccccc3)c3ccccc3n2)cc1`, for which the “activity change, negative = inhibition” value was -8.11% (inactive).

Regarding `COc1cc(OC)cc(C(=O)Nc2nnc(SCC(=O)NCC3CCCO3)s2)c1` (stereo unspecified), the “activity change, negative = inhibition” value was -19.7% (inactive).

Regarding `COc1ccc(Cn2c(C(=O)O)c(CNCc3cccc(OC)c3)c3ccc(C)cc32)cc1`, the “activity change, negative = inhibition” value was -16.4% (inactive).

With `CC(=O)Nc1ccc(NC(=O)C2CCCN(S(=O)(=O)c3ccc4c(c3)CCCC(=O)N4)C2)cc1` (stereo unspecified), the “activity change, negative = inhibition” value was -15.3% (inactive).

With `Cc1ccccc1-c1nc(SCC(=O)N(C)c2ccccc2)c2c(=O)n(C)c(=O)n(C)c2n1`, the “activity change, negative = inhibition” value is -25% (inactive).

Take `CCc1ccccc1NC(=O)Cn1c(=O)n(CC2CCC(C(=O)NCCc3ccccc3)CC2)c(=O)c2ccccc21` (stereo unspecified): the “activity change, negative = inhibition” value was -0.518% (inactive).

For the compound `Cc1cccc(C(C)C)c1NC(=O)C(NS(=O)(=O)c1cccc2nsnc12)c1ccccc1` (stereo unspecified), the “activity change, negative = inhibition” value was -7.33% (inactive).

Consider `O=c1[nH]n(-c2ccc([N+](=O)[O-])cc2)c(=O)c2ccccc12`, for which the Potency is 39.8 µM (active).

Consider `N#C/C(=C\c1ccc(O)c(O)c1)C(=O)NCc1ccccc1`, for which the Potency entry is “inactive and 11.2 µM (active)”.

With `CCOc1ccc(NC(=O)c2ncoc2-c2ccco2)cc1`, the “activity change, negative = inhibition” value is -22.9% (inactive).

As to `CC(C)Cn1c(=O)c2ccccc2n2c(CCC(=O)N3CCN(c4cccc(Cl)c4)CC3)nnc12`, the “activity change, negative = inhibition” value was -8.33% (inactive).

For the compound `O=C1/C(=C\c2ccc([N+](=O)[O-])cc2)CS(=O)(=O)C/C1=C/c1ccc([N+](=O)[O-])cc1`, the Potency is 15.8 µM (active).

With `COc1ccc(S(=O)(=O)N2CCN(CC(=O)N3CCOCC3)CC2)cc1OC`, the “activity change, negative = inhibition” value is -2.56% (inactive).

`CN1CCN(Cc2nc3cc(NC(=O)COc4ccc([N+](=O)[O-])cc4)ccc3n2C)CC1`: the “activity change, negative = inhibition” value was -2.43% (inactive).

On to `Cc1c(Cl)cccc1NC(=O)N1CCN(C(=O)c2nsc3ccccc23)CC1`, for which the “activity change, negative = inhibition” value was -7.64% (inactive).

Take `COc1ccc(Cl)cc1S(=O)(=O)Nc1cccc(C(=O)O)c1`: the “activity change, negative = inhibition” value was -15.3% (inactive).

For `O=C(CCc1cn(Cc2ccc(F)cc2)c2ccccc12)NC1CCCCC1`, the “activity change, negative = inhibition” value is -15.2% (inactive).

For the compound `CC(=O)c1ccc(NC(=O)CSc2nc(-c3ccccc3F)nc3c2c(=O)n(C)c(=O)n3C)cc1`, the “activity change, negative = inhibition” value is 0.181% (inactive).

`CC1CCCN(c2csc3ccc(F)cc3c2=O)C1` (stereo unspecified): the “activity change, negative = inhibition” value was -18.2% (inactive).

Take `O=C(CCS(=O)(=O)c1ccc2c(c1)NC(=O)CO2)Nc1cccc(C(F)(F)F)c1`: the “activity change, negative = inhibition” value was -17.6% (inactive).

Turning to `Cc1ccc(N2CC(NC(=O)Cc3cccs3)CC2=O)cc1` (stereo unspecified), the “activity change, negative = inhibition” value is -13.2% (inactive).

In the case of `Cc1ccc2nc(COc3cccc(NC(=O)Nc4ccc(C)c(Cl)c4)c3)cc(=O)n2c1`, the “activity change, negative = inhibition” value was -18.4% (inactive).

With `Cc1ccc(/C=C(\C#N)C(=O)Nc2cc(C)ccc2C)cc1`, the “activity change, negative = inhibition” value is -7.43% (inactive).

For `Cc1cc(C)c2oc(C(=O)Nc3ccc(S(=O)(=O)N4CCCCCC4)cc3)cc(=O)c2c1`, the “activity change, negative = inhibition” value was -9.78% (inactive).

Consider `COc1ccccc1N1CC(C(=O)Nc2nnc(SCC(=O)NCC3CCCO3)s2)CC1=O` (stereo unspecified), for which the “activity change, negative = inhibition” value was -20% (inactive).

In the case of `CCN(CC)c1ccc(NS(=O)(=O)c2cc(-c3cc(C)no3)ccc2C)c(C)c1`, the “activity change, negative = inhibition” value was -12.1% (inactive).

For the compound `COC(=O)c1cccc(NC(=O)CSc2nc(C)cc(=O)[nH]2)c1`, the Potency is 20 µM (active).

As for `O=C(O)CCn1cc(/C=C/C(=O)c2ccc(Cl)cc2)c(-c2cccc(Br)c2)n1`, the Potency is 56.2 µM (active).

Take `O=C(c1cccs1)c1cn(CCOc2ccc(Cl)cc2)c2ccccc12`: the “activity change, negative = inhibition” value was -12.8% (inactive).

Turning to `CC(=O)N1CCc2cc(Br)cc(S(=O)(=O)CCC(=O)NCCc3ccc(Cl)cc3)c21`, the “activity change, negative = inhibition” value is -7.83% (inactive).

For the compound `Nc1ccc2[nH]c(=S)sc2c1`, the Potency was 22.4 µM (active).

With `COc1ccc(-n2ccnc(NCCc3ccc(Cl)cc3)c2=O)cc1OC`, the “activity change, negative = inhibition” value was -18.9% (inactive).

`O=C(O)CCC(=O)N(Cc1cccs1)Cc1cccs1`: the Potency was 20 µM (active).

For `Cn1nc(-c2ccccc2)c(-c2ccccc2)c(C(=O)Nc2ccc(S(N)(=O)=O)cc2)c1=O`, the “activity change, negative = inhibition” value is -13.8% (inactive).

Consider `Cc1ccccc1S(=O)(=O)N1[C@@H](c2cccc(Cl)c2)C(C(=O)O)=CC[C@H]1c1ccc(Cl)cc1`, for which the Potency was 89.1 µM (active).

Regarding `CCOC(=O)Cn1c(=O)n(-c2ccccc2OC)c2nc(-c3cccc(F)c3)nc(C(N)=O)c21`, the “activity change, negative = inhibition” value is -17% (inactive).

Take `O=C(Nc1cc(C(F)(F)F)ccc1Cl)c1nc2ccccc2nc1N1CCCCC1`: the “activity change, negative = inhibition” value was -8.05% (inactive).

Take `O=C(CN1CCSc2ccccc21)N1CCN(c2ccccc2)CC1`: the “activity change, negative = inhibition” value is -9.53% (inactive).

Turning to `COc1ccc(S(=O)(=O)NCCSc2nnnn2-c2ccccc2)cc1`, the “activity change, negative = inhibition” value was -11% (inactive).

With `C#CCOCCOCCOCCNc1nc(N2CCN(C(=O)CCCCCCCCCCNC(=O)[C@H]([C@@H](C)CC)n3cc(CCCCN=C(N)N)nn3)CC2)nc(N2CCN(C(=O)CCCCCCCCCCNC(=O)[C@H](CO)n3cc(CCCSC)nn3)CC2)n1`, the Potency was 50.1 µM (active).

Turning to `CCc1cccc(NC(=O)CSc2nccn2C)c1`, the “activity change, negative = inhibition” value is -13.5% (inactive).

Consider `CCOc1ccccc1N(CC)C(=O)c1cc2ccc3cccnc3c2[nH]1`, for which the “activity change, negative = inhibition” value is -2.25% (inactive).
